Among the data in article PMC3218832 are binding signal values, retold here.

Some targets named below: RELARELA (p65 homodimer) (Homo sapiens, UniProt Q04206 1-307); p50p50 homodimer (Homo sapiens, UniProt P19838 7-356); RELB subunit;p50 subunit (Homo sapiens;Homo sapiens, UniProt Q01201;P19838 120-401;7-356).
Common to all, as to experiment: protein binding microarray; high values mean tight binding
Holding throughout (details): dsDNA, one strand shown

Another assay concerns the target T1, p52p52 homodimer (Homo sapiens, UniProt Q00653 4-332).
T1 sequence: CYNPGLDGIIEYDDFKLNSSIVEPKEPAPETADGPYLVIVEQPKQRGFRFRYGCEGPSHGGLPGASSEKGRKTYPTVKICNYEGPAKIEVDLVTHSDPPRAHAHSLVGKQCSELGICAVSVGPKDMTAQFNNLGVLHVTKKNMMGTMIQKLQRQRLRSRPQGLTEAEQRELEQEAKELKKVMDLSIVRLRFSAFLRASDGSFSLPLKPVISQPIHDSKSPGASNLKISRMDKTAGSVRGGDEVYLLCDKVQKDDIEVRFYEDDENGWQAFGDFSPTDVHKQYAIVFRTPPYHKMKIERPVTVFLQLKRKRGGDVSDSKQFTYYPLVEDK

In assay [1] the target is RELA (p65) subunit of heterodimer;p50 subunit (Homo sapiens;Homo sapiens, UniProt Q04206;P19838 1-307;7-356).
RELA (p65) subunit of heterodimer;p50 subunit, sequence (Q04206 1-307, chain 1 of 2): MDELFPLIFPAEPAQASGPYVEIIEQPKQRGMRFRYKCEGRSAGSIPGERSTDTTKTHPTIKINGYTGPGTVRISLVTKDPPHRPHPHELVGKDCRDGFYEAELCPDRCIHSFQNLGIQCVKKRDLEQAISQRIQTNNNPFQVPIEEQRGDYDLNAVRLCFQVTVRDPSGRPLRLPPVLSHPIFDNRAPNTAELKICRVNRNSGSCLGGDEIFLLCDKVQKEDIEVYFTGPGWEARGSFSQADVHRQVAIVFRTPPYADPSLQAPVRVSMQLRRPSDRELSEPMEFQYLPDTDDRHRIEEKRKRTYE
RELA (p65) subunit of heterodimer;p50 subunit, sequence (P19838 7-356, chain 2 of 2): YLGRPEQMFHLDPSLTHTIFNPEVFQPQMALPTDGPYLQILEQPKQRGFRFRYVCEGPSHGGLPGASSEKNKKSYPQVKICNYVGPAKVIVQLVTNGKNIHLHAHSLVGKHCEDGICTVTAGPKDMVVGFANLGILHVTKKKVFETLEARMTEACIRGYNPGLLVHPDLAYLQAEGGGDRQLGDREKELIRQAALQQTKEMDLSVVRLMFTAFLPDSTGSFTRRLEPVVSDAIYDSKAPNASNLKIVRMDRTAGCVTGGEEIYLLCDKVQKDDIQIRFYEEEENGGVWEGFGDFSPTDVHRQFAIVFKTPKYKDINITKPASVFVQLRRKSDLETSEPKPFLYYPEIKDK
The target in assay [2] is RELA (p65) subunit of heterodimer;p52 subunit (Homo sapiens;Homo sapiens, UniProt Q04206;Q00653 1-307;4-332).
In another assay the target is T2, RELB subunit;p52 subunit (Homo sapiens;Homo sapiens, UniProt Q01201;Q00653 120-401;4-332).
T2 sequence 1: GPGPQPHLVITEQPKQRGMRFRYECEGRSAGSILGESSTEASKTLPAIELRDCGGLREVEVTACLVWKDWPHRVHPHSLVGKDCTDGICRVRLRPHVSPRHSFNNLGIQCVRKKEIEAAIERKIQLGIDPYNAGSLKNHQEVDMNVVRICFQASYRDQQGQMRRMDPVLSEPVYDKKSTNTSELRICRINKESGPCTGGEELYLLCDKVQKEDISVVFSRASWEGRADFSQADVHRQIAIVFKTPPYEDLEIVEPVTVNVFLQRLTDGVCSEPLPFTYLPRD
T2 sequence 2: T1 sequence

The target of assay [3] is C-Rel subunit;p50 subunit (Homo sapiens;Homo sapiens, UniProt Q04864;P19838 1-285;7-356).
Assay [4] deals with T3, C-Rel subunit;p52 subunit (Homo sapiens;Homo sapiens, UniProt Q04864;Q00653 1-285;4-332).
T3 sequence 1: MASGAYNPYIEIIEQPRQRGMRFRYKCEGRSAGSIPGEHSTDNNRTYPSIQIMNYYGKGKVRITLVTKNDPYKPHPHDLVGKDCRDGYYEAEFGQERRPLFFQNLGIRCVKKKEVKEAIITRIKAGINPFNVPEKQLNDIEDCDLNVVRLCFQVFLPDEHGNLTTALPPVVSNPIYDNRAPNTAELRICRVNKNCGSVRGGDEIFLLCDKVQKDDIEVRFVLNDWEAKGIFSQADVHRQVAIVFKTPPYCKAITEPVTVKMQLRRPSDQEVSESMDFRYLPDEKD
T3 sequence 2: T1 sequence

p50p50 homodimer, sequence (P19838 7-356): as the sequence (P19838 7-356, chain 2 of 2) above
RELARELA (p65 homodimer), sequence (Q04206 1-307): as the sequence (Q04206 1-307, chain 1 of 2) above

For the sequence AGGTGACTCCT, the binding signal is -0.642 z-score with RELARELA (p65 homodimer); -0.518 z-score with p50p50 homodimer; -0.228 z-score with p52p52 homodimer; -0.661 z-score in [1]; -0.704 z-score in [2]; -0.778 z-score with RELB subunit;p50 subunit. Further, the figures for the binding signal (in the assay with RELB subunit;p52 subunit; in assay [3]; in [4]) were -0.791 z-score, -0.985 z-score and -0.779 z-score, respectively.

As to CGGAGGTTCCC, the binding signal is 1.2 z-score with RELARELA (p65 homodimer); -0.355 z-score with p50p50 homodimer; -0.258 z-score with p52p52 homodimer; 0.387 z-score in [1]; -0.0508 z-score in assay [2]; -0.291 z-score with RELB subunit;p50 subunit. The binding signal with RELB subunit;p52 subunit is -0.115 z-score; in [3] it was 0.126 z-score; in [4] it was -0.0163 z-score.

On to CGGGGAATCCC, for which the binding signal turned out to be 3.57 z-score with RELARELA (p65 homodimer); 1.22 z-score in the assay with p50p50 homodimer; 3.13 z-score with p52p52 homodimer; 2.36 z-score in assay [1]; 2.81 z-score in assay [2]; 2.64 z-score in the assay with RELB subunit;p50 subunit. The binding signal turned out to be 2.75 z-score with RELB subunit;p52 subunit, 2.51 z-score in assay [3] and 3.54 z-score in [4].

Take GGAAGAGCCCT: the binding signal with RELARELA (p65 homodimer) was -0.298 z-score; with p50p50 homodimer, -0.632 z-score; with p52p52 homodimer, -0.649 z-score; in assay [1], -0.191 z-score; in assay [2], -0.503 z-score; with RELB subunit;p50 subunit, -0.91 z-score. Besides, the binding signal with RELB subunit;p52 subunit was -0.727 z-score; in assay [3], -0.606 z-score; in assay [4], -0.318 z-score.

Take GGATATCTCCC: the binding signal stood at 0.156 z-score in the assay with RELARELA (p65 homodimer); 0.192 z-score with p50p50 homodimer; 0.0332 z-score with p52p52 homodimer; 0.149 z-score in [1]; 0.0232 z-score in assay [2]; 0.028 z-score with RELB subunit;p50 subunit. The figures for the binding signal (in the assay with RELB subunit;p52 subunit; in [3]; in assay [4]) were -0.143 z-score, -0.122 z-score and -0.036 z-score, respectively.

As for CGGGGTTCCCC, the binding signal in the assay with RELARELA (p65 homodimer) turned out to be 2.62 z-score; with p50p50 homodimer, 0.899 z-score; with p52p52 homodimer, 3.05 z-score; in assay [1], 2.3 z-score; in assay [2], 2.64 z-score; in the assay with RELB subunit;p50 subunit, 1.93 z-score. Moreover, the binding signal with RELB subunit;p52 subunit worked out at 2.28 z-score; in [3], 2.2 z-score; in [4], 3.29 z-score.

As to GGATGATTCCT, the binding signal with RELARELA (p65 homodimer) is 0.0919 z-score; with p50p50 homodimer it was -1.32 z-score; with p52p52 homodimer, -0.648 z-score; in [1], -0.708 z-score; in assay [2], -0.749 z-score; with RELB subunit;p50 subunit, -0.941 z-score. The binding signal in the assay with RELB subunit;p52 subunit is -0.913 z-score; in [3], -0.706 z-score; in assay [4], -0.54 z-score.

For AAATTGCTCCT, the binding signal with RELARELA (p65 homodimer) is -0.35 z-score; with p50p50 homodimer it was -1.61 z-score; with p52p52 homodimer, -0.602 z-score; in assay [1] it was -0.644 z-score; in [2], -0.813 z-score; in the assay with RELB subunit;p50 subunit it was -0.967 z-score. Further, the binding signal with RELB subunit;p52 subunit is -0.7 z-score; in [3] it was -1.33 z-score; in [4] it was -0.903 z-score.

Take AAAGTGATCCT: the binding signal with RELARELA (p65 homodimer) is -0.833 z-score; in the assay with p50p50 homodimer it was -1.79 z-score; with p52p52 homodimer, -0.692 z-score; in assay [1] it was -1.3 z-score; in assay [2] it was -1.06 z-score; with RELB subunit;p50 subunit it was -1.27 z-score. Also, the binding signal with RELB subunit;p52 subunit is -0.978 z-score; in [3] it was -1.55 z-score; in assay [4] it was -0.986 z-score.

For the sequence GGGTAAGTCCT, the binding signal with RELARELA (p65 homodimer) turned out to be 1.28 z-score; with p50p50 homodimer, 0.161 z-score; with p52p52 homodimer it was 1.41 z-score; in [1] it was 0.335 z-score; in assay [2] it was 0.851 z-score; with RELB subunit;p50 subunit, 0.207 z-score. Further, the figures for the binding signal (with RELB subunit;p52 subunit; in assay [3]; in assay [4]) were 0.217 z-score, 0.357 z-score and 0.997 z-score, respectively.

For CGGAAAACCCC, the binding signal worked out at 3.69 z-score with RELARELA (p65 homodimer); 1.19 z-score in the assay with p50p50 homodimer; 2.57 z-score in the assay with p52p52 homodimer; 2.32 z-score in assay [1]; 2.28 z-score in [2]; 1.23 z-score with RELB subunit;p50 subunit. In addition, the binding signal in the assay with RELB subunit;p52 subunit was 2.18 z-score; in [3] it was 2.07 z-score; in [4] it was 3.23 z-score.

Regarding CAGGGCCTCCC, the binding signal was -0.644 z-score with RELARELA (p65 homodimer); -0.933 z-score in the assay with p50p50 homodimer; -0.467 z-score with p52p52 homodimer; -0.699 z-score in assay [1]; -0.636 z-score in assay [2]; -0.64 z-score with RELB subunit;p50 subunit. Moreover, the binding signal was -0.746 z-score with RELB subunit;p52 subunit, -0.529 z-score in assay [3] and -0.502 z-score in assay [4].

Take AGGTAGGCCCT: the binding signal was -0.932 z-score with RELARELA (p65 homodimer); -0.756 z-score in the assay with p50p50 homodimer; -0.535 z-score with p52p52 homodimer; -0.978 z-score in assay [1]; -0.63 z-score in assay [2]; -0.647 z-score with RELB subunit;p50 subunit. The binding signal in the assay with RELB subunit;p52 subunit is -0.561 z-score; in [3], -1.13 z-score; in assay [4], -0.598 z-score.

CGGTTCATCCT: the binding signal with RELARELA (p65 homodimer) was -0.997 z-score; in the assay with p50p50 homodimer, -1.12 z-score; with p52p52 homodimer it was -0.513 z-score; in assay [1], -0.88 z-score; in assay [2], -0.9 z-score; with RELB subunit;p50 subunit, -0.96 z-score. Besides, the values for the binding signal (with RELB subunit;p52 subunit; in assay [3]; in [4]) were -0.765 z-score, -1.41 z-score and -1.01 z-score, respectively.

For AGAGATTTCCT, the binding signal was 0.344 z-score in the assay with RELARELA (p65 homodimer); -0.498 z-score with p50p50 homodimer; -0.5 z-score in the assay with p52p52 homodimer; -0.403 z-score in assay [1]; -0.389 z-score in assay [2]; -0.762 z-score with RELB subunit;p50 subunit. For the same sequence, the binding signal was -0.49 z-score with RELB subunit;p52 subunit, -0.209 z-score in assay [3] and -0.443 z-score in assay [4].
